Laboratory results taken from PubChem BioAssay.
Measured potencies and affinities stand elsewhere. Calls of active or inactive are those of the source. Unless noted, the limit is not given here; nearly all actives have IC50 up to about 0.98 µM.

What follows are compounds tested against Calcium-dependent protein kinase 1 (Plasmodium falciparum (isolate 3D7)) (UniProt P62344) (assay: PfCDPK1 kinase inhibitors, biochemical, TCAMS library (AID 1159585;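 also: inhibitors leave more ATP so luminescence rises with inhibition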)). Settings: recombinant PfCDPK1, Kinase-Glo ATP depletion luminescence.
Sequence of Calcium-dependent protein kinase 1 (Plasmodium falciparum (isolate 3D7)) (P62344 whole entry, looked up): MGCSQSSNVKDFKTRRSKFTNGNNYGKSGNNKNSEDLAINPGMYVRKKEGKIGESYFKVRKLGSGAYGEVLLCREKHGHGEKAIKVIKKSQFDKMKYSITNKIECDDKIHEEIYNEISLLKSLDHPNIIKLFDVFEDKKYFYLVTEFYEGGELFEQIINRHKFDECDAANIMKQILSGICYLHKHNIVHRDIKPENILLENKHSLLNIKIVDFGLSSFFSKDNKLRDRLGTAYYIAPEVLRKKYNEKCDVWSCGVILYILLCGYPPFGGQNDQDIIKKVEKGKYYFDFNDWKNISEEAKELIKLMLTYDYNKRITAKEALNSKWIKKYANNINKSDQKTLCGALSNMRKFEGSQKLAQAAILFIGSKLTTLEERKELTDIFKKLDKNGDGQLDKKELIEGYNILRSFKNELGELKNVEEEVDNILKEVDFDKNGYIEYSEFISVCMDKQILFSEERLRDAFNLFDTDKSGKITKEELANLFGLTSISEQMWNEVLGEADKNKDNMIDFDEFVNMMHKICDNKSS

outcome, inactive:
Cc1ccccc1N1CCN(c2ccc(C(=O)NC(C)C)cn2)CC1
COc1ccc2nccc([C@@H](O)CN3CCC(NC(=O)c4ccc(C5(C(F)(F)F)N=N5)cc4)CC3)c2c1
Cc1ccccc1C1CCN(C2CCC(NC(=O)/C=C/c3ccc(Cl)cc3)CC2)CC1 (stereo not given)
Cc1cccc2[nH]c(-c3ccc(-c4ccc(CN5CCCC(O)C5)cc4)s3)nc12 (stereo not given)
COc1cc(NC(=O)/C=C/c2cc(F)cc(F)c2F)cc(OCCN2CCC3(CC2)OCCO3)c1
Cc1ccccc1Cc1cccc(/N=C(\N)Nc2ccc(Cl)cc2)n1
CCCCCC(C)NC[C@@H](O)[C@H](Cc1ccccc1)NC(=O)c1cc(NCC)cc(N2CCCCS2(=O)=O)c1 (stereo not given in full)
O=[N+]([O-])c1ccc(C=NNc2nc(Nc3ccccc3)nc(Nc3ccccc3)n2)o1
CCNc1cc(C(=O)N[C@@H](Cc2cccc(Cl)c2)[C@H](O)CNC(C)CCCC(C)C)cc(N2CCCCS2(=O)=O)c1 (stereo not given in full)
CN(C)Cc1ccc(-c2ccc3ccnc(N)c3c2)cc1
O=C(Nc1ccc(N2CCNCC2)cc1)c1ccn2ncc(-c3cccc(Cl)c3)c2n1
COc1ccc(-c2ccc(NC(=O)c3cccc(Cl)c3)cc2)cc1CN1CCCN(C)CC1
CCC(C)c1ccc(-n2c(Nc3ccccc3)nc3cc(S(N)(=O)=O)ccc32)cc1 (stereo not given)
Cc1c(C(=O)Nc2cc(Sc3ccc(F)cc3)cc([N+](=O)[O-])c2)sc2ncn(Cc3cccc(F)c3)c(=O)c12
COc1ccc(N2CCN(CCCCNC(=O)c3ccc(NC(=O)c4ccc(Cl)cc4)cc3)CC2)c(C)c1
Nc1cc2c(C3CCN(CC4CCN(C(=O)/C=C/c5ccc(Cl)c(Cl)c5)CC4)CC3)c[nH]c2cn1
O=C(Nc1ccc(-c2ccc(-c3nc4ccc(C(F)(F)F)cc4[nH]3)s2)cc1)c1ccoc1
Cc1cccc(CN2CCC(CNC(=O)c3cc4c(-c5ccccc5F)nn(C)c4s3)CC2)c1
CCc1c(CCNC/C=C/C=C/CNCCc2ccc(OC)c(OC)c2CC)ccc(OC)c1OC
CC(C)C(C(=O)n1cc2c(ccc3nc(N)nc(N)c32)n1)C(C)C
Cc1cccc(Nc2nc3nonc3nc2Nc2cccc(Cl)c2Cl)c1C
COc1cccc(CCc2ccc(O)c3c2C[C@H]2C[C@H]4[C@H](N(C)C)C(=O)C(C(N)=O)=C(O)[C@@]4(O)C(=O)C2=C3O)c1
CCOC(=O)c1ccc(NC(=O)N(Cc2ccc(-c3ccc(CN4CCNCC4)cc3)cc2)Cc2cccnc2)cc1
COc1cc(NC(=O)/C=C/c2cc(F)cc(F)c2F)cc(OCCN2CCCCC2)c1
CC(C)Cn1c(N)cc(=O)n(C)c1=O
COc1ccc(-c2nc(NC(=O)Cc3ccc4c(c3)OCCO4)sc2C)cc1
COc1ccc(-c2nc3c(NCc4ccccc4)nccc3[nH]2)c(OC)c1
Cc1cccc(CN2CCC(C(=O)Nc3ccc(-c4nc5ccccc5[nH]4)cc3)CC2)n1
Cc1ccc(C2CCN(CCCCNC(=O)c3ccc(NC(=O)c4ccc(Cl)cc4)cc3)CC2)c(OCC(F)(F)F)c1
CN(C)CC1CCCN1Cc1ccccc1-c1cnn(C)c(=O)c1Oc1ccccc1F (stereo not given)
CC(C)(C)OC(=O)NCC(=O)N(Cc1ccccc1)Cc1ccccc1
COc1cc(C(=O)N2CCOC(CCN3CCC[C@H]3C(=O)Nc3ccccc3)(c3ccc(Cl)c(Cl)c3)C2)cc(OC)c1OC (stereo not given in full)
O=C(/C=C/c1ccc(Cl)c(Cl)c1)NCCCCCCN1CCCN(C(=O)Nc2ccc(F)c(Cl)c2)CC1
Cc1nc(NCc2ccccc2)cc(NCC(O)c2ccc(O)cc2)n1 (stereo not given)
Cc1nc(-c2ccc(-c3ccc(NC(=O)Nc4ccc(I)c(OCCN(C)C)c4)cc3)c(C)c2)no1
Nc1nc(N)c2c(ccc3c2ccn3CCCC2CCCNC2)n1 (stereo not given)
CCc1cn2c3c(cc(C(=O)N[C@@H](Cc4ccccc4)[C@H](O)CNC4CCOCC4)cc13)N(C)S(=O)(=O)C2
CNC(=O)/C=C/c1cc(NC(=O)Nc2cc(C)nc3c(F)cccc23)ccc1OC
CC(C)Cn1cc(C2CCN(CCN3CCC(CNC(=O)c4ccc(NC(=O)c5cc(Cl)cc(Cl)c5)cc4)CC3)CC2)c2ccccc21
O=C(NCCCNc1ccnc2cc(Cl)ccc12)c1ccccc1F

What follows are compounds tested against Plasmodium falciparum protein kinase 6 (PK6, PF3D7_1337100) (UniProt Q8IDW1) (assay: PfPK6 kinase inhibitors, biochemical, TCAMS library (AID 1159586; call rule not given here)). Settings: recombinant PfPK6, Kinase-Glo ATP depletion luminescence.
Sequence of Plasmodium falciparum protein kinase 6 (PK6, PF3D7_1337100) (Q8IDW1 1-305): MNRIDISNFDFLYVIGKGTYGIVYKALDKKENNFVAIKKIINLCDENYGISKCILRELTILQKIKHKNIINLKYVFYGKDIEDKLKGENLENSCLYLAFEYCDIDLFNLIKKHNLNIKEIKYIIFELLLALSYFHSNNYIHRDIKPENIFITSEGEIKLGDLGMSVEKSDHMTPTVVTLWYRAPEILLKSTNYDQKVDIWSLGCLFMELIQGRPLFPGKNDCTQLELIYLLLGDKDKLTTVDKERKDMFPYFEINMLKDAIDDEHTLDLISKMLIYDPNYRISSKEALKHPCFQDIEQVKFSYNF

outcome, inactive:
Cc1ccccc1N1CCN(c2ccc(C(=O)NC(C)C)cn2)CC1
COc1ccc2nccc([C@@H](O)CN3CCC(NC(=O)c4ccc(C5(C(F)(F)F)N=N5)cc4)CC3)c2c1
Cc1ccccc1C1CCN(C2CCC(NC(=O)/C=C/c3ccc(Cl)cc3)CC2)CC1 (stereo not given)
Cc1cccc2[nH]c(-c3ccc(-c4ccc(CN5CCCC(O)C5)cc4)s3)nc12 (stereo not given)
COc1cc(NC(=O)/C=C/c2cc(F)cc(F)c2F)cc(OCCN2CCC3(CC2)OCCO3)c1
Cc1ccccc1Cc1cccc(/N=C(\N)Nc2ccc(Cl)cc2)n1
CCCCCC(C)NC[C@@H](O)[C@H](Cc1ccccc1)NC(=O)c1cc(NCC)cc(N2CCCCS2(=O)=O)c1 (stereo not given in full)
O=[N+]([O-])c1ccc(C=NNc2nc(Nc3ccccc3)nc(Nc3ccccc3)n2)o1
CCNc1cc(C(=O)N[C@@H](Cc2cccc(Cl)c2)[C@H](O)CNC(C)CCCC(C)C)cc(N2CCCCS2(=O)=O)c1 (stereo not given in full)
CN(C)Cc1ccc(-c2ccc3ccnc(N)c3c2)cc1
O=C(Nc1ccc(N2CCNCC2)cc1)c1ccn2ncc(-c3cccc(Cl)c3)c2n1
COc1ccc(-c2ccc(NC(=O)c3cccc(Cl)c3)cc2)cc1CN1CCCN(C)CC1
CCC(C)c1ccc(-n2c(Nc3ccccc3)nc3cc(S(N)(=O)=O)ccc32)cc1 (stereo not given)
Cc1c(C(=O)Nc2cc(Sc3ccc(F)cc3)cc([N+](=O)[O-])c2)sc2ncn(Cc3cccc(F)c3)c(=O)c12
COc1ccc(N2CCN(CCCCNC(=O)c3ccc(NC(=O)c4ccc(Cl)cc4)cc3)CC2)c(C)c1
Nc1cc2c(C3CCN(CC4CCN(C(=O)/C=C/c5ccc(Cl)c(Cl)c5)CC4)CC3)c[nH]c2cn1
O=C(Nc1ccc(-c2ccc(-c3nc4ccc(C(F)(F)F)cc4[nH]3)s2)cc1)c1ccoc1
Cc1cccc(CN2CCC(CNC(=O)c3cc4c(-c5ccccc5F)nn(C)c4s3)CC2)c1
CCc1c(CCNC/C=C/C=C/CNCCc2ccc(OC)c(OC)c2CC)ccc(OC)c1OC
CC(C)C(C(=O)n1cc2c(ccc3nc(N)nc(N)c32)n1)C(C)C
Cc1cccc(Nc2nc3nonc3nc2Nc2cccc(Cl)c2Cl)c1C
COc1cccc(CCc2ccc(O)c3c2C[C@H]2C[C@H]4[C@H](N(C)C)C(=O)C(C(N)=O)=C(O)[C@@]4(O)C(=O)C2=C3O)c1
CCOC(=O)c1ccc(NC(=O)N(Cc2ccc(-c3ccc(CN4CCNCC4)cc3)cc2)Cc2cccnc2)cc1
COc1cc(NC(=O)/C=C/c2cc(F)cc(F)c2F)cc(OCCN2CCCCC2)c1
CC(C)Cn1c(N)cc(=O)n(C)c1=O
COc1ccc(-c2nc(NC(=O)Cc3ccc4c(c3)OCCO4)sc2C)cc1
COc1ccc(-c2nc3c(NCc4ccccc4)nccc3[nH]2)c(OC)c1
Cc1cccc(CN2CCC(C(=O)Nc3ccc(-c4nc5ccccc5[nH]4)cc3)CC2)n1
Cc1ccc(C2CCN(CCCCNC(=O)c3ccc(NC(=O)c4ccc(Cl)cc4)cc3)CC2)c(OCC(F)(F)F)c1
CN(C)CC1CCCN1Cc1ccccc1-c1cnn(C)c(=O)c1Oc1ccccc1F (stereo not given)
CC(C)(C)OC(=O)NCC(=O)N(Cc1ccccc1)Cc1ccccc1
COc1cc(C(=O)N2CCOC(CCN3CCC[C@H]3C(=O)Nc3ccccc3)(c3ccc(Cl)c(Cl)c3)C2)cc(OC)c1OC (stereo not given in full)
O=C(/C=C/c1ccc(Cl)c(Cl)c1)NCCCCCCN1CCCN(C(=O)Nc2ccc(F)c(Cl)c2)CC1
Cc1nc(NCc2ccccc2)cc(NCC(O)c2ccc(O)cc2)n1 (stereo not given)
Cc1nc(-c2ccc(-c3ccc(NC(=O)Nc4ccc(I)c(OCCN(C)C)c4)cc3)c(C)c2)no1
Nc1nc(N)c2c(ccc3c2ccn3CCCC2CCCNC2)n1 (stereo not given)
CCc1cn2c3c(cc(C(=O)N[C@@H](Cc4ccccc4)[C@H](O)CNC4CCOCC4)cc13)N(C)S(=O)(=O)C2
CNC(=O)/C=C/c1cc(NC(=O)Nc2cc(C)nc3c(F)cccc23)ccc1OC
CC(C)Cn1cc(C2CCN(CCN3CCC(CNC(=O)c4ccc(NC(=O)c5cc(Cl)cc(Cl)c5)cc4)CC3)CC2)c2ccccc21
O=C(NCCCNc1ccnc2cc(Cl)ccc12)c1ccccc1F
